Holding throughout (experiment): qHTS profiling for inhibitors of Plasmodium falciparum proliferation (AID 504749); note: nearly all actives have a fitted effect of over 60% in size
Holding throughout (conditions): P. falciparum in erythrocytes, SYBR Green DNA, 72 h; series mostly up to 28.7 µM
A general note: In qHTS, concentration-response curves come from the screen itself.

Assay [1] relates to ICS. An outline of the steps: (§1)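 SYBR Green fluorescence (ex 485 nm, em 535 nm) reports parasite DNA after 72 h compound exposure of infected red cells at 0.3% parasitemia, 2.5% hematocrit; signal normalized to 0.29 uM artemisinin and vehicle wells.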
Assay [2] relates to JCK. An outline of the steps: as §1
In assay [3] the test system is N140. A digest of the protocol: as §1
Assay [4] relates to P93_24. A digest of the protocol: as §1
The test system of assay [5] is P94_40. An outline of the steps:
as §1

Assay [6] has as its system PAD. A digest of the protocol:
as §1

For assay [7], the system named is PC15. A digest of the protocol:
as §1

The subject of assay [8] is PC26. An outline of the steps: as §1
The test system of assay [9] is PC49. A digest of the protocol: as §1
Assay [10] concerns SC27B. An outline of the steps: as §1

Results filed as inconclusive are left out. The source made the active and inactive calls. Calls come from the whole dose curve; as a rule, active = well fitted inhibition curve with a large enough effect; inconclusive = small, poorly fitted or top-dose-only effect; inactive = flat fitted curve, though single readings scatter.
Potency is the fitted concentration of half-maximal effect.

For `O=S(=O)(O)c1ccc(O)cc1`, the Potency result in assay [1], in assay [2], in [3], in assay [4], in assay [5] and in assay [6] was “inactive” in each case. For the same molecule, the Potency result in [7], in assay [8], in [9] and in [10] was “inactive” throughout.

For `CCOC(=O)C(C#N)=C(c1ccccc1)c1ccccc1`, the Potency result in [1], in assay [2], in assay [3], in assay [4], in assay [5] and in assay [6] was “inactive” in each case. Also, the Potency result in assay [7], in assay [8], in assay [9] and in assay [10] was “inactive” throughout.

Take `CCN1/C(=C/C=C/c2sc3ccccc3[n+]2CC)Sc2ccccc21`: the Potency in [1] was 0.1 µM (active); in assay [2], 0.398 µM (active); in assay [3], 0.251 µM (active); in [4], 0.112 µM (active); in assay [5], 0.112 µM (active); in assay [6], 0.282 µM (active). Moreover, the Potency in assay [7] is 0.316 µM (active); in assay [8] it was 0.849 µM (active); in assay [9], 1.12 µM (active); in assay [10], 0.282 µM (active).

As to `O=C(Nc1cccc(C2=NCCN2)c1)Nc1cccc(C2=NCCN2)c1`, the Potency is 2.24 µM (active) in assay [1]; 5.01 µM (active) in assay [2]; 4.47 µM (active) in assay [3]; 1.78 µM (active) in [4]; 1.12 µM (active) in assay [5]; 3.16 µM (active) in assay [6]. The Potency in [7] was 3.98 µM (active); in [8], 8.49 µM (active); in [9], 5.62 µM (active).

For the molecule `O=C(NCCc1c[nH]c2ccccc12)c1cccnc1`, the Potency entry in assay [1], in assay [2], in assay [3], in assay [4], in assay [5] and in assay [6] was “inactive” in each case. Besides, the Potency entry in [7], in assay [8], in assay [9] and in assay [10] was “inactive” each time.

In the case of `O=C(O)c1ccc(S(=O)(=O)N(Cl)Cl)cc1`, the Potency entry in assay [1], in assay [2], in assay [3], in [4], in [5] and in [6] was “inactive” throughout. The Potency entry in [7], in assay [8], in assay [9] and in assay [10] was “inactive” each time.

Turning to `N=C(N)N1CCc2ccccc2C1`, the Potency entry in assay [1], in [2], in assay [3], in assay [4], in [5] and in [6] was “inactive” in each case. Further, the Potency entry in [7], in assay [8], in assay [9] and in assay [10] was “inactive” each time.

Consider `C#C[C@]1(O)CC[C@H]2[C@@H]3CCC4=Cc5oncc5C[C@]4(C)[C@H]3CC[C@@]21C`, for which the Potency result in assay [1], in [2], in assay [3], in assay [4], in [5] and in assay [6] was “inactive” throughout. In addition, the Potency result in assay [7], in assay [8], in assay [9] and in assay [10] was “inactive” each time.

In the case of `CCOc1cc(OCC)c(C(=O)CCC(=O)O)cc1OCC`, the Potency entry in [1], in assay [2], in assay [3], in assay [4], in [5] and in [6] was “inactive” each time. The Potency result in assay [7], in [8], in assay [9] and in [10] was “inactive” throughout.

For `CCc1oc2ccccc2c1C(=O)c1cc(I)c(O)c(I)c1`, the Potency entry in assay [1], in assay [2], in [3], in [4], in assay [5] and in [6] was “inactive” throughout. Further, the Potency entry in assay [7], in assay [8], in assay [9] and in [10] was “inactive” in each case.

For the molecule `CCCCC(CC)COC(=O)/C=C/c1ccc(OC)cc1` (centres undefined), the Potency result in assay [1], in [2], in assay [3], in [4], in [5] and in [6] was “inactive” in each case. The Potency result in assay [7], in assay [8], in assay [9] and in assay [10] was “inactive” each time.

`COc1cc(C(=S)N2CCOCC2)ccc1O`: the Potency entry in [1], in assay [2], in [3], in [4], in assay [5] and in assay [6] was “inactive” throughout. Moreover, the Potency result in assay [7], in [8], in assay [9] and in assay [10] was “inactive” throughout.

Turning to `OC[C@H]1O[C@@H]2O[C@H]3[C@H](O)[C@@H](O)[C@@H](O[C@H]4[C@H](O)[C@@H](O)[C@@H](O[C@H]5[C@H](O)[C@@H](O)[C@@H](O[C@H]6[C@H](O)[C@@H](O)[C@@H](O[C@H]7[C@H](O)[C@@H](O)[C@@H](O[C@H]8[C@H](O)[C@@H](O)[C@@H](O[C@H]1[C@H](O)[C@H]2O)O[C@@H]8CO)O[C@@H]7CO)O[C@@H]6CO)O[C@@H]5CO)O[C@@H]4CO)O[C@@H]3CO`, the Potency result in assay [1], in [2], in assay [3], in assay [4], in assay [5] and in assay [6] was “inactive” in each case. Besides, the Potency entry in assay [7], in assay [8], in [9] and in [10] was “inactive” each time.

As to `COc1ccc(-c2cc(C(F)F)nn2-c2ccc(S(N)(=O)=O)cc2)cc1F`, the Potency entry in assay [1], in assay [2], in assay [3], in [4], in assay [5] and in assay [6] was “inactive” in each case. Also, the Potency entry in assay [7], in [8], in [9] and in assay [10] was “inactive” throughout.

For `FC1(F)C(F)(F)C(F)(F)C2(F)C(F)(F)C(F)(F)C(F)(F)C(F)(F)C2(F)C1(F)F` (centres undefined), the Potency entry in assay [1], in [2], in [3], in assay [4], in assay [5] and in assay [6] was “inactive” throughout. In addition, the Potency result in assay [7], in [8], in assay [9] and in [10] was “inactive” each time.

Regarding `CCOc1ccc(NC(C)=O)cc1`, the Potency result in [1], in assay [2], in [3], in assay [4], in assay [5] and in [6] was “inactive” throughout. Also, the Potency result in assay [7], in assay [8], in [9] and in [10] was “inactive” throughout.

As to `O=C(Nc1ncc([N+](=O)[O-])s1)c1cccs1`, the Potency result in assay [1], in [2], in [3], in assay [4], in [5] and in [6] was “inactive” in each case. For the same molecule, the Potency entry in [7], in assay [8], in [9] and in assay [10] was “inactive” throughout.

Regarding `COc1ccc2c(c1)c1c3n2CCN(C)C3=NCC1`, the Potency entry in assay [1], in assay [2], in assay [3], in assay [4], in assay [5] and in assay [6] was “inactive” throughout. In addition, the Potency result in assay [7], in [8], in [9] and in assay [10] was “inactive” throughout.

As for `CC(=O)Oc1ccc(C)cc1`, the Potency result in [1], in [2], in assay [3], in assay [4], in assay [5] and in [6] was “inactive” each time. For the same molecule, the Potency result in [7], in assay [8], in assay [9] and in assay [10] was “inactive” in each case.

Turning to `Cc1c(-c2ccccc2)oc2c(C(=O)OCCN3CCCCC3)cccc2c1=O`, the Potency result in assay [1], in assay [2], in assay [3], in [4], in [5] and in assay [6] was “inactive” throughout. Also, the Potency result in assay [7], in assay [8], in assay [9] and in assay [10] was “inactive” throughout.

Regarding `Oc1ccccc1C=NCc1ccccc1`, the Potency result in assay [1], in assay [2], in assay [3], in assay [4], in assay [5] and in [6] was “inactive” throughout. For the same molecule, the Potency entry in assay [7], in assay [8], in assay [9] and in assay [10] was “inactive” each time.

In the case of `O=C(O)C(Cc1cc(I)c(O)c(I)c1)c1ccccc1` (centres undefined), the Potency result in assay [1], in assay [2], in [3], in [4], in [5] and in [6] was “inactive” throughout. The Potency result in assay [7], in assay [8], in [9] and in assay [10] was “inactive” in each case.

As to `COc1cc(NS(=O)(=O)c2ccc(N)cc2)ncn1`, the Potency result in [1], in [2], in [3], in assay [4], in assay [5] and in assay [6] was “inactive” in each case. For the same molecule, the Potency result in assay [7], in [8], in assay [9] and in assay [10] was “inactive” each time.

The record behind these values is PubChem BioAssay (NCATS).
